Data on 15 molecules can be found in PubChem BioAssay (NCATS).

A number with no mark means an inactive call. Inconclusive results are not listed. Active and inactive are the calls of the source. Unless noted, calls follow the shape of the dose curve; as a rule, active = well fitted curve in the direction sought with a large enough effect; inconclusive = small, poorly fitted or top-dose-only effect, or another doubt; inactive = no such curve, though single readings can be large; an effect the other way counts as inactive or inconclusive.

Assay [1] concerns the target Tyrosine-protein kinase Yes (Homo sapiens) (UniProt P07947). The assay can be described thus: qHTS for small molecule inhibitors of Yes1 kinase: Primary Screen (AID 686947). Also: nearly all actives have a fitted effect of over 60% in size. Also: potency is read from the fitted curve at half-maximal effect. Particulars: Yes1 kinase biochemical qHTS inhibition; series mostly up to 76.9 µM. The procedure, abridged:
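ADP-Glo luminescence readout; final 4 nM Yes1, 0.1 mM ATP, 0.3 mg/mL poly(E4Y), Tris pH 7.5, MgCl2, DTT, Brij-35. 20 min compound preincubation, 60 min reaction at RT. Normalized to DMSO wells with and without enzyme.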

Assay [2] in a line: qHTS for small molecule inhibitors of Yes1 kinase: Counter Assay (AID 686950).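 Also: no kinase present so only ADP-Glo detection of a fixed ADP amount is tested; luminescence from ADP-Glo reporting ADP in a fixed ATP and ADP mixture; 0% = DMSO wells with ATP plus ADP and -100% = ATP-only wells without ADP.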 Particulars: series mostly up to 76.9 µM. Put shortly:
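Enzyme-free ADP-Glo interference check: compounds were preincubated 20 min in buffer, then an ATP/ADP mix (0.08 mM ATP, 0.02 mM ADP final) was added for 60 min at room temperature before two-step ADP-Glo luminescence detection.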

Assay [3] in a line: qHTS assay for small molecule activators of the p53 signaling pathway (AID 651743; active = well fitted activation curve with a large enough effect in the signal ratio, not every such curve was filed as active; the % refers to the signal ratio; also: % of control where 0% means no effect). As to conditions: HCT-116 p53RE-bla, beta-lactamase FRET ratio, 16 h; hits give high values. Put shortly:
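p53RE-bla HCT-116 cells with a stably integrated beta-lactamase reporter under p53 response elements were plated, rested 5 hours at 37 C/5% CO2, then exposed to compounds in DMSO for 16 hours at 37 C. LiveBLAzer B/G FRET substrate was read after 2 hours at room temperature.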

A short description of assay [4]: qHTS assay for environmental chemicals that activate the Aryl hydrocarbon Receptor (AhR) signaling pathway (AID 651777). Also: % of control where 0% means no effect; nearly all actives have a fitted effect of over 15% in size. As to conditions: 1A2-DRE human hepatoma cells, luciferase, 24 h; hits give high values. The procedure, abridged:
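Luminescence read-out: One-Glo added for 30 min at RT after 24 hr compound treatment (37 C, 5% CO2) of human hepatoma cells expressing a DRE/CYP1A2 promoter–luciferase reporter; increased signal indicates AhR activation.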

For assay [5], the target named is Peroxisome proliferator-activated receptor alpha (Homo sapiens) (UniProt Q07869). The assay can be described thus: qHTS assay for small molecule agonists of the peroxisome proliferator-activated receptor alpha (PPARalpha) signaling pathway (AID 651778). Also: potency is read from the fitted curve at half-maximal effect. As to max response: % of control where 0% means no effect. As to conditions: PathHunter PPARalpha complementation, chemiluminescence, 6 h; max response: hits give high values. The procedure, abridged: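 Cells plated at 2,000/well and held overnight at 37 C, 5% CO2, then compound added by pin tool for 6 hr; after PathHunter detection reagent and 60 min at room temperature, chemiluminescence from enzyme complementation was read.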
A general note: Quantitative high-throughput screening tests each substance at several concentrations.

The nature of assay [6]: qHTS assay for small molecule agonists of the antioxidant response element (ARE) signaling pathway measured by Nrf2-dependant transcriptional activity (AID 720636; active = well fitted curve in the direction sought with a large enough effect in the repeat runs; an effect the other way counts as inactive or inconclusive;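 also: HepG2 cells with an ARE-driven luciferase reporter; % of control where 0% means no effect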). Particulars: ARE-luc HepG2, Nrf2 luciferase reporter, 16 h; series mostly up to 92.4 µM. The procedure, abridged:
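HepG2 ARE-luc reporter line, 1% dialyzed FBS; 6 hr attachment at 37 C, compound pinned in, 16 hr at 37 C/5% CO2; ONE-Glo, 30 min RT, luminescence read.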

Assay [7] in a line: qHTS assay for small molecule agonists of the antioxidant response element (ARE) signaling pathway (AID 651741; active = well fitted activation curve with a large enough effect in the signal ratio; the % refers to the signal ratio; also: potency is read from the fitted curve at half-maximal effect). Particulars: HepG2 ARE-bla reporter, beta-lactamase FRET ratio, 16 h. The procedure, abridged: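 ARE-bla HepG2 cells (beta-lactamase reporter under ARE control) were plated at 2,000 cells/well, preincubated 5 h at 37 C/5% CO2, then treated with DMSO-dissolved compounds for 16 h at 37 C; LiveBLAzer B/G FRET substrate added, fluorescence read after 2 h at room temperature.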

Assay [8] in a line: qHTS assay for small molecule activators of the nuclear factor-kappa B (NF-kB) signaling pathway (AID 651749; active = well fitted activation curve with a large enough effect in the signal ratio; the % refers to the signal ratio; also: % of control where 0% means no effect). As to conditions: NF-kB-bla ME-180 cells, beta-lactamase FRET ratio, 16 h; hits give high values. The procedure, abridged:
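ME-180 cells stably carrying a beta-lactamase reporter under an NF-kB response element were exposed to compound or DMSO vehicle for 16 hr at 37C, 5% CO2. Pathway activation was read by FRET, since reporter expression disrupts FRET.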

The target in assay [9] is Tumor necrosis factor (Homo sapiens) (UniProt P01375). Briefly: qHTS assay to identify small molecules that stimulate Tumor Necrosis Factor-alpha (TNF-alpha) secretion (AID 651757; active = well fitted curve in the direction sought with a large enough effect in the signal ratio; the % refers to the signal ratio; also: 0% is about no effect). Particulars: Human cells, HTRF 665/615 ratio; series mostly up to 92.2 µM. The procedure, abridged:
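THP-1 cells were exposed to compounds for 17 hrs at 37 C, after which secreted TNF-alpha was measured by homogeneous HTRF (TR-FRET) using cryptate- and XL665-labeled anti-TNF-alpha antibodies, read after 3 hr at room temperature.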

Assay [10] in a line: qHTS assay to identify small molecules that stimulate interleukin-8 (IL-8) secretion (AID 651758; active = well fitted activation curve with a large enough effect in the signal ratio; the % refers to the signal ratio; also: 0% is about no effect). Particulars: HTRF ratio (665/615); series mostly up to 92.2 µM. The procedure, abridged:
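THP-1, 2000 cells/well; cpd 16 h, 37 C; add cryptate + XL665 anti-IL-8 Abs; RT 1-3 h; TR-FRET read.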

The target of assay [11] is Nuclear receptor ROR-gamma (Homo sapiens) (UniProt P51449). Briefly: qHTS assay for small molecule antagonists of the retinoid-related orphan receptor gamma (ROR-gamma) signaling pathway (AID 651802). Also: % is scaled to controls: 0 for no effect and ±100 for the full control effect; nearly all actives have a fitted effect of over 60% in size. Particulars: ROR-gamma antagonist cell reporter assay; series mostly up to 92.2 µM. The procedure, abridged:
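CHO cells carrying TET-inducible ROR-gamma and an ROR response element–luciferase reporter were exposed to compound, then induced with doxycycline. After 16hr at 37C, luminescence was read; lower signal indicates antagonism.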

A short description of assay [12]: qHTS assay for small molecule antagonists of the retinoid-related orphan receptor gamma (ROR-gamma) signaling pathway - cell viability counter screen (AID 720652; active = well fitted curve in the direction sought with a large enough effect in the repeat runs; an effect the other way counts as inactive or inconclusive;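 also: compound exposure lasted 16 hr before ATP read; % is scaled to controls: 0 for no effect and ±100 for the full control effect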). As to conditions: RORgamma reporter cell line viability counter screen; series mostly up to 92.2 µM. The procedure, abridged: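 Counter screen in CHO cells carrying TET-inducible ROR-gamma and an ROR response element-luciferase reporter; cells plated 5 hr, compound pinned, doxycycline added, then 16 hr at 37 C. Viability read as intracellular ATP by CellTiter-Glo luminescence.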

The nature of assay [13]: qHTS assay for small molecule agonists of the antioxidant response element (ARE) signaling pathway measured by Nrf2-dependant transcriptional activity - cell viability counter screen (AID 720653; active = well fitted curve in the direction sought with a large enough effect in the repeat runs; an effect the other way counts as inactive or inconclusive; also: % is scaled to controls: 0 for no effect and ±100 for the full control effect). Particulars: ARE-bla HepG2 viability, CellTiter-Glo ATP luminescence, 16 h; hits give low values. Put shortly:
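ARE-bla HepG2 cells (2,000/well) rested 5 hrs at 37C/5% CO2, then exposed to compounds in DMSO for 16 hrs. Viability was read in the same wells as intracellular ATP by luminescence, 30 min at room temperature after reagent addition.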

Assay [14] can be described thus: Cell Proliferation Assay against the TMD8 Cell Line (Caspase readout at 8 hrs) (AID 651713). Also: potency is read from the fitted curve at half-maximal effect.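 As to caspase activation: 0% = DMSO and 100% = 9.2 µM bortezomib caspase signal.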 Particulars: TMD8 lymphoma cells, caspase activation luminescence; series mostly up to 46.1 µM. Put shortly:
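TMD8 cells (500/well) in phenol red-free RPMI with 5% FBS were treated with compounds for 8 h at 37C, 5% CO2. Caspase-Glo 3/7 luminescence was read after 15 min at room temperature and normalised to DMSO (0%) and 9.2 uM bortezomib (100%).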

Assay [15] is described as follows: qHTS for compounds that reverse cellular toxicity of Amyloid beta (A-beta) peptide in yeast: LOPAC Validation Assay (AID 720559).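 Also: plate controls were DMSO for no effect and equimolar ferric chloride plus clioquinol rescue for full effect.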 Particulars: yeast expressing A-beta; series mostly up to 46.1 µM. The procedure, abridged: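 Medium dispensed, compounds pinned, A-beta yeast suspension added; plates held at 30 C for 48 hr; absorbance measured at 600 nm to gauge growth; values scaled between DMSO and FeCl3/clioquinol (equimolar) controls.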

The nature of assay [16]: qHTS for Activators of Parkin Expression: LOPAC Validation Assay (NLuc Reporter) (AID 720572). As to conditions: Parkin promoter NanoLuc reporter cells, luminescence, percent of positive control, DMSO as zero; series mostly up to 46.1 µM. The procedure, abridged: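 Neuronal line stably carrying a FLuc/NLuc coincidence reporter under the Parkin promoter, seeded 24 h, then dosed in 7-point series for 24 h at 37 C. NLuc luminescence read after FLuc; normalized to DMSO and positive control (100%).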

A short description of assay [17]: qHTS for Activators of Parkin Expression: LOPAC Validation Assay (FLuc Reporter) (AID 720573). As to conditions: Cell line, PRKN promoter firefly luciferase reporter, vehicle wells = 0, positive control = 100%; series mostly up to 46.1 µM. The procedure, abridged:
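Cells seeded, 24 h; compounds pinned, 7-pt dose response; 24 h at 37 C/5% CO2; volume reduced; FLuc reagent 10 min RT; luminescence read. Normalization: DMSO = 0, positive control = 100%.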

Assay [18] has as its target Hexokinase-4 (Homo sapiens) + Glucokinase regulatory protein (Homo sapiens) (UniProt P35557+Q14397). Briefly: qHTS assay for inhibitors of recombinant human GCK-GKRP interaction: Diaphorase-coupled assay (AID 743205). As to conditions: G6PDH/diaphorase resorufin fluorescence; series mostly up to 57.5 µM. Put shortly: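 25 mM Hepes pH 7.6, 5 mM glucose, 0.4 mM ATP, 4 U/ml G6PDH; 10 nM each GST-GCK/FLAG-GKRP. Kinetic fluorescence read, 1/min × 30 min. Normalized: DMSO ± enzyme = max/min.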

Assay [19] deals with Arylsulfatase A (Homo sapiens) (UniProt P15289). Briefly: qHTS screen for enhancers of Arylsulfatase A (ASA1): LOPAC Validation Assay (AID 720538). Particulars: ASA enzyme activity, LOPAC qHTS enhancer assay; series mostly up to 57.5 µM. The procedure, abridged:
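MLD patient fibroblasts (SV40, ASA-I179S), 1536-well; adhere 6 hrs; cpd 48h, 37 degree C, 5% CO2; pNCS 0.5mM final in lysis buffer, 14h RT; stop 1N NaOH final; fluor. Ex525/Em598.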

The nature of assay [20]: Cell Proliferation Assay against the TMD8 Cell Line (Caspase readout at 16 hrs) (AID 651712). Also: potency is read from the fitted curve at half-maximal effect. As to conditions: TMD8 lymphoma cells, caspase activation luminescence. Put shortly: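 TMD8 cells (500/well) in phenol-red-free RPMI with glutamine, 5% FBS, were exposed to compounds for 16 h at 37 °C. Caspase 3/7 activation was read by Caspase-Glo luminescence; percent activity normalised to DMSO (0%) and 9.2 uM bortezomib final (100%).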

Hexokinase-4 (Homo sapiens) + Glucokinase regulatory protein (Homo sapiens), sequence (P35557 whole entry, looked up): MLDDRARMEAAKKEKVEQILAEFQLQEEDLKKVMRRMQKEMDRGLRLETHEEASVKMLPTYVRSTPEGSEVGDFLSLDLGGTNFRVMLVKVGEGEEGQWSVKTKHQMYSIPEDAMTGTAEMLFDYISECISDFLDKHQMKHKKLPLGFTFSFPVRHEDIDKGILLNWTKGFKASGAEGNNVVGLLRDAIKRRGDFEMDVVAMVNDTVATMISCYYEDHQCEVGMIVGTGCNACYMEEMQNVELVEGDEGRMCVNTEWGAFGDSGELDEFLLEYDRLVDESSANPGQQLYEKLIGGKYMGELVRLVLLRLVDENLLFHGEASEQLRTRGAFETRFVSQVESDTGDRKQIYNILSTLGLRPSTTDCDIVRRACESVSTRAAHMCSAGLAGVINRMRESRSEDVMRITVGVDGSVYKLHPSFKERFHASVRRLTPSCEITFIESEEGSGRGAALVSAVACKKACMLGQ
Hexokinase-4 (Homo sapiens) + Glucokinase regulatory protein (Homo sapiens), sequence (Q14397 whole entry, looked up): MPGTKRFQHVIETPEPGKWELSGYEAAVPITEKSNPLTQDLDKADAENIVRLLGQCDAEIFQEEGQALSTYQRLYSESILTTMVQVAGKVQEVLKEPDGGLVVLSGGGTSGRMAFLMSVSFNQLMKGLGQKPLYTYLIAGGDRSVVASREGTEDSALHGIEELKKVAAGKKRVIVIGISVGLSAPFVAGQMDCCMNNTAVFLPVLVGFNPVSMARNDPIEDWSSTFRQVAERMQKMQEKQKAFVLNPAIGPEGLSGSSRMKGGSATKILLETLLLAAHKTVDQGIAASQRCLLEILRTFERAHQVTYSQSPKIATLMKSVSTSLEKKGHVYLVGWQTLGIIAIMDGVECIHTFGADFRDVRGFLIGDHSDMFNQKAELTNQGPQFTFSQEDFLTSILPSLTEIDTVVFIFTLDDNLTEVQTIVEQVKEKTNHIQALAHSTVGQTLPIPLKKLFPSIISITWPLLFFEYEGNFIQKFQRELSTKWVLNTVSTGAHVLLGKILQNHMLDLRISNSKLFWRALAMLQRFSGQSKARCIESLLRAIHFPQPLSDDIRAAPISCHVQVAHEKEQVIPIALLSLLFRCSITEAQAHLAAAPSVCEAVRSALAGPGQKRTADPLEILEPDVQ
Peroxisome proliferator-activated receptor alpha (Homo sapiens), sequence (Q07869 whole entry, looked up): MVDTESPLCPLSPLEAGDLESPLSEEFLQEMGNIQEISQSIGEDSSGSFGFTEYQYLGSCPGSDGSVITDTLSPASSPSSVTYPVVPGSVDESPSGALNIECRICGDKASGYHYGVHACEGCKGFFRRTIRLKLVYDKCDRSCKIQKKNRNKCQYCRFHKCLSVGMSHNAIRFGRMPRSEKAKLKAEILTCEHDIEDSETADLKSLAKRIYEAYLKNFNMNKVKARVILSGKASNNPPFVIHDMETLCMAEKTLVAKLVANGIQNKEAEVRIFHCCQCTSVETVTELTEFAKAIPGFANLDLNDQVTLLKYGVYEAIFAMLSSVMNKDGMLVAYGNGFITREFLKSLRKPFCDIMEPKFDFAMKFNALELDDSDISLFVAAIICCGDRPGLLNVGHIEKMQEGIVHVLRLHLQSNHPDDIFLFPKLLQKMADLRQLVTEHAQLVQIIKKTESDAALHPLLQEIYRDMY
Tyrosine-protein kinase Yes (Homo sapiens), sequence (P07947 whole entry, looked up): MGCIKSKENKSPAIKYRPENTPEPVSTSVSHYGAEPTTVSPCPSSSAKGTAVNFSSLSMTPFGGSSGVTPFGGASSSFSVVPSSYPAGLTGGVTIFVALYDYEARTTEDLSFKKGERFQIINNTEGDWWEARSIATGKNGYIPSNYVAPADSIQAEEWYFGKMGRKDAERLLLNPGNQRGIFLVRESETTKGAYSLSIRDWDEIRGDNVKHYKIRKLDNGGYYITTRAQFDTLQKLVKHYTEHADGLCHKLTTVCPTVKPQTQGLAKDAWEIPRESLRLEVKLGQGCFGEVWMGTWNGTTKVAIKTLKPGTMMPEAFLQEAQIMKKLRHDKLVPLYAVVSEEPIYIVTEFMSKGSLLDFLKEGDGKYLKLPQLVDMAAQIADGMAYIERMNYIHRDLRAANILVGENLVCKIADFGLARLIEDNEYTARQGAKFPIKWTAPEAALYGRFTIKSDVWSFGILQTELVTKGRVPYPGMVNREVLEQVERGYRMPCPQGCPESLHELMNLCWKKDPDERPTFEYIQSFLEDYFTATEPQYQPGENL
Arylsulfatase A (Homo sapiens), sequence (P15289 whole entry, looked up): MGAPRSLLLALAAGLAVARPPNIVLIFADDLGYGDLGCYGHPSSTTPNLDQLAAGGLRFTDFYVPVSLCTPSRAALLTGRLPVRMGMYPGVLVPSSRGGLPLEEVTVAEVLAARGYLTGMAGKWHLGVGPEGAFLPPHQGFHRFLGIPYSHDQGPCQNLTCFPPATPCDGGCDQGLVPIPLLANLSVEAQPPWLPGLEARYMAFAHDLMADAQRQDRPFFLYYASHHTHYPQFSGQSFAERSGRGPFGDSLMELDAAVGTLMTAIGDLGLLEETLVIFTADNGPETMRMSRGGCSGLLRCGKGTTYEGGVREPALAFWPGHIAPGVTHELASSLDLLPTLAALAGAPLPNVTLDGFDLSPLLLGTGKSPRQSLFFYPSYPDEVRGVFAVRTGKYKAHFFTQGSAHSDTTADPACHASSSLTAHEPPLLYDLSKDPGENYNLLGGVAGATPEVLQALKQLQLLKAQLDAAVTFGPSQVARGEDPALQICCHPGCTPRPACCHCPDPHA
Tumor necrosis factor (Homo sapiens), sequence (P01375 whole entry, looked up): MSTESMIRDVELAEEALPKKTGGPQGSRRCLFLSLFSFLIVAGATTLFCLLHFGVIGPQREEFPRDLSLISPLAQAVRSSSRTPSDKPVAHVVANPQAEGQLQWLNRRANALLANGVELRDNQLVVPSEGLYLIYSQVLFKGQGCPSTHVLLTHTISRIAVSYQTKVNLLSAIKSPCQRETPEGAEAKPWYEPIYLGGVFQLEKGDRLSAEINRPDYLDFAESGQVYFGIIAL
Nuclear receptor ROR-gamma (Homo sapiens), sequence (P51449 whole entry, looked up): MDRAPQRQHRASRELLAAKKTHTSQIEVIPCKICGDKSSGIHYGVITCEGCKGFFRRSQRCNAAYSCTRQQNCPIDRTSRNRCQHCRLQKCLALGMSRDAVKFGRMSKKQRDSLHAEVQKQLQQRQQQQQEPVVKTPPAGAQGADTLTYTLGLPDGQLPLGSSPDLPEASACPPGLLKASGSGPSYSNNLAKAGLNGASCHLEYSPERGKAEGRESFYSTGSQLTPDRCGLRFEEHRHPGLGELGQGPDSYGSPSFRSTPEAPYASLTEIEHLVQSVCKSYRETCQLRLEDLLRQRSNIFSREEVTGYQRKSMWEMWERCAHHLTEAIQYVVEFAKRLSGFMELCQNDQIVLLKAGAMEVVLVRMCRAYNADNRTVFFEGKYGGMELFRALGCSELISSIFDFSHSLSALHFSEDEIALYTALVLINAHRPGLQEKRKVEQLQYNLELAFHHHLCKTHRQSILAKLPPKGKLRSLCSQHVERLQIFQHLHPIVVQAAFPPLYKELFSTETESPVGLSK

Consider `C=CCNC1=C2C[C@@H](C)C[C@H](OC)[C@@H](O)[C@@H](C)C=C(C)[C@H](OC(N)=O)[C@@H](OC)C=CC=C(C)C(=O)NC(=CC1=O)C2=O`, for which, in [1], the Potency entry is “inactive”. Besides, the outcome in assay [2] was inactive.

Take `CC(C=CC1=C(C)CCCC1(C)C)=CC=CC(C)=CC(=O)Nc1ccc(O)cc1`: the activation in assay [3] is 0.252%; in [4] it was -5.07%. In [5], the Potency is 8.91 µM (active). Further, the outcome in assay [6] was inactive.

Turning to `Cc1cc(O)c2c(c1)C(=O)c1cccc(O)c1C2=O`, in assay [7], the Potency was 26.6 µM (active). For the same molecule, the results for the activation in [3], in assay [8] and in [4] were -1.77%, -0.078% and 0.266%, respectively. Moreover, the outcome in [9], in assay [10], in assay [11], in [6] and in [12] was inactive. For the same molecule, the max response is -1.41% in [5] and -8.79% in assay [13].

Take `N#Cc1ccc(COC[C@H]2O[C@@H](n3c(NCc4ccc(Cl)c(Cl)c4)nc4c(N)ncnc43)[C@@H](O)[C@@H]2O)cc1`: the Potency in assay [14] was 29.6 µM (active); in assay [1], 0.487 µM (active). Besides, in assay [2], the result was inactive.

With `COc1ccc2cc([S+]([O-])Cc3ncc(C)c(OC)c3C)nc2c1`, the result in [15], in assay [16], in [17] and in assay [18] was inactive.

As for `C[C@]12CC[C@@H]3c4ccc(O)cc4CC[C@H]3[C@H]1CC[C@H]2O`, the activation in [3] is 13.4%; in [4], 2.62%. Moreover, the results for the max response in assay [5] and in assay [13] were -1.17% and -1.4%, respectively. Also, the call in assay [6] was inactive.

Consider `COc1cc2c(cc1OC)[C@@H]1C(=O)c3ccc4c(c3O[C@@H]1CO2)C=CC(C)(C)O4`, for which the Potency result in assay [14] and in assay [1] was “inactive” each time. For the same molecule, the call in assay [2] was inactive.

With `COc1cc(C)c(Sc2cnc(NC(=O)c3ccc(CNC(C)C(C)(C)C)cc3)s2)cc1C(=O)N1CCN(C(C)=O)CC1` (stereo not given), the Potency in assay [1] was 0.0547 µM (active). The call in assay [2] was inactive.

For `N#Cc1c(NC(=O)c2cccc3ccccc23)sc2c1CCCC2`, the Potency result in assay [1] was “inactive”. Also, the result in [2] was inactive.

In the case of `N#Cc1cc(NC(=O)Nc2nnc(-c3ccncc3)s2)ccc1-c1cn[nH]c1`, the result in assay [2] was inactive.

Regarding `CN[C@H](CC(C)C)C(=O)N[C@H]1C(=O)N[C@@H](CC(N)=O)C(=O)N[C@@H]2C(=O)N[C@H]3C(=O)N[C@H](C(=O)N[C@H](C(=O)O)c4cc(O)cc(O)c4-c4cc3ccc4O)[C@H](O)c3ccc(c(Cl)c3)Oc3cc2cc(c3O[C@@H]2O[C@H](CO)[C@@H](O)[C@H](O)[C@@H]2O[C@H]2C[C@](C)(N)[C@H](O)[C@H](C)O2)Oc2ccc(cc2Cl)[C@H]1O`, the result in [19], in assay [15], in assay [16], in assay [17] and in [18] was inactive.

Consider `O=C1c2cccc(O)c2C(=O)c2c(O)cc(CO)cc21`, for which the activation is 6.22% in assay [3] and 2.38% in assay [4]. For the same molecule, the max response in [5] is -2.01%; in assay [13], 1.52%.

In the case of `O=c1[nH]c(=O)n([C@H]2C[C@@H](O)[C@@H](CO)O2)cc1C=CBr`, the outcome in assay [19], in assay [15], in assay [16], in assay [17] and in assay [18] was inactive.

As to `OC[C@@H](O)[C@@H](O)[C@H](O)[C@@H](O)CO`, the activation in [3] is -2.74%; in [8], -0.0055%; in [4] it was 0.287%. The max response in [5] is -1.39%; in assay [13], 2.04%. For the same molecule, the result in assay [6] was inactive.

Consider `Cn1c(Nc2ccc(C(F)(F)F)cc2)nc2cc(Oc3ccnc(-c4ncc(C(F)(F)F)[nH]4)c3)ccc21`, for which, in assay [20], the Potency is 16.6 µM (active). Further, in assay [14], the Potency result was “inactive”. Moreover, the call in [2] was inactive.
